Laboratory results from PubChem BioAssay AID1159580 (chemical genetic matrix, 2015).
Values joined by “and” are separate entries in the source; they are usually repeats but may differ in a detail not shown here. Identical values can stand only once. Hit rate of the full screen: of about 5,500 compounds, about 2,000 (36%) were called active. Inconclusive results (about 18%) are left out. Rule as the data show it: active = normalized growth mostly below about 0.91 (no sharp cut-off); inconclusive = no clear call, values can overlap the other calls; inactive = mostly above about 0.92. This is one part of the list.

Experiment: chemical genetic growth profiling, strain panel (AID 1159580);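 also: tested at 20 µM; growth read once vehicle control cultures reached saturation at 30 °C; 1 = growth at the plate median or of vehicle wells; lower values mean less growth of the strain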
Settings: growth OD

Measured: normalized growth

CO[C@H]1[C@H](O)[C@@H](O[C@H]2CC[C@]3(C=O)C4CC[C@]5(C)[C@@H](C6=CC(=O)OC6)CC[C@]5(O)C4CC[C@@H]3C2)O[C@@H](C)[C@@H]1O (some centres not stated)
inactive: S. cerevisiae deletion strains, locus YAL013W, strain DEP1, stronger effect = lower value 0.982 | S. cerevisiae deletion strains, locus YBR021W, strain FUR4, stronger effect = lower value 1.01 | S. cerevisiae deletion strains, locus YBR229C, strain ROT2, stronger effect = lower value 0.959 | S. cerevisiae deletion strains, locus YCL029C, strain bik1, stronger effect = lower value 0.993 | S. cerevisiae deletion strains, locus YDL035C, strain GPR1, stronger effect = lower value 0.986 | S. cerevisiae deletion strains, locus YDL074C, strain BRE1, stronger effect = lower value 1.01 | S. cerevisiae deletion strains, locus YDL101C, strain DUN1, stronger effect = lower value 0.973 | S. cerevisiae deletion strains, locus YDL134C, strain PPH21, stronger effect = lower value 0.986 | S. cerevisiae deletion strains, locus YDL185W, strain tfp1, stronger effect = lower value 0.989 | S. cerevisiae deletion strains, locus YDL192W, strain arf1, stronger effect = lower value 0.99 | S. cerevisiae deletion strains, locus YDR101C, strain arx1, stronger effect = lower value 1 | S. cerevisiae deletion strains, locus YDR150W, strain NUM1, stronger effect = lower value 0.966 | S. cerevisiae deletion strains, locus YDR162C, strain NBP2, stronger effect = lower value 0.978 | S. cerevisiae deletion strains, locus YDR318W, strain mcm21, stronger effect = lower value 1.01 | S. cerevisiae deletion strains, locus YDR388W, stronger effect = lower value 0.999 | S. cerevisiae deletion strains, locus YDR502C, strain sam2, stronger effect = lower value 0.992 | S. cerevisiae deletion strains, locus YEL061C, strain CIN8, stronger effect = lower value 0.984 | S. cerevisiae deletion strains, locus YER110C, stronger effect = lower value 0.973 | S. cerevisiae deletion strains, locus YER155C, strain BEM2, stronger effect = lower value 0.997 | S. cerevisiae deletion strains, locus YER167W, strain BCK2, stronger effect = lower value 0.995 | S. cerevisiae deletion strains, locus YGL078C, strain dbp3, stronger effect = lower value 0.986 | S. cerevisiae deletion strains, locus YGL086W, strain mad1, stronger effect = lower value 0.989 | S. cerevisiae deletion strains, locus YGL248W, strain PDE1, stronger effect = lower value 0.973 | S. cerevisiae deletion strains, locus YGR078C, strain PAC10, stronger effect = lower value 1 | S. cerevisiae deletion strains, locus YGR135W, strain pre9, stronger effect = lower value 1 | S. cerevisiae deletion strains, locus YGR229C, strain SMI1, stronger effect = lower value 0.996 | S. cerevisiae deletion strains, locus YGR252W, strain gcn5, stronger effect = lower value 0.999 | S. cerevisiae deletion strains, locus YHR030C, strain SLT2, stronger effect = lower value 0.987 and 0.975 | S. cerevisiae deletion strains, locus YHR079C, strain IRE1 (second series), stronger effect = lower value 0.99 | S. cerevisiae deletion strains, locus YHR079C, strain IRE1, stronger effect = lower value 0.965 | S. cerevisiae deletion strains, locus YHR094C, strain hxt1, stronger effect = lower value 0.988 | S. cerevisiae deletion strains, locus YHR129C, strain ARP1, stronger effect = lower value 0.996 | S. cerevisiae deletion strains, locus YHR200W, strain rpn10, stronger effect = lower value 0.999 | S. cerevisiae deletion strains, locus YIL066C, strain RNR3, stronger effect = lower value 0.968 | S. cerevisiae deletion strains, locus YIL073C, strain SPO22, stronger effect = lower value 0.994 | S. cerevisiae deletion strains, locus YIL125W, strain kgd1, stronger effect = lower value 0.98 | S. cerevisiae deletion strains, locus YIR030C, strain dcg1, stronger effect = lower value 0.982 | S. cerevisiae deletion strains, locus YJL095W, strain BCK1, stronger effect = lower value 1.04 and 0.973 | S. cerevisiae deletion strains, locus YJL134W, strain LCB3, stronger effect = lower value 0.981 | S. cerevisiae deletion strains, locus YJL168C, strain set2, stronger effect = lower value 0.992 | S. cerevisiae deletion strains, locus YJL187C, strain SWE1 (second series), stronger effect = lower value 0.99 | S. cerevisiae deletion strains, locus YJR043C, strain POL32, stronger effect = lower value 1.01 | S. cerevisiae deletion strains, locus YJR066W, strain TOR1, stronger effect = lower value 0.972 | S. cerevisiae deletion strains, locus YJR075W, strain HOC1, stronger effect = lower value 0.998 | S. cerevisiae deletion strains, locus YKL009W, strain mrt4, stronger effect = lower value 0.943 | S. cerevisiae deletion strains, locus YKL068W, stronger effect = lower value 0.994 | S. cerevisiae deletion strains, locus YKL085W, strain MDH1 (second series), stronger effect = lower value 0.98 | S. cerevisiae deletion strains, locus YKL085W, strain MDH1, stronger effect = lower value 0.98 | S. cerevisiae deletion strains, locus YKL190W, strain CNB1, stronger effect = lower value 0.991 | S. cerevisiae deletion strains, locus YKR001C, strain vps1, stronger effect = lower value 0.993 | S. cerevisiae deletion strains, locus YLR039C, strain RIC1, stronger effect = lower value 0.969 | S. cerevisiae deletion strains, locus YLR058C, strain SHM2, stronger effect = lower value 0.965 | S. cerevisiae deletion strains, locus YLR102C, strain apc9, stronger effect = lower value 0.994 | S. cerevisiae deletion strains, locus YLR113W, strain HOG1, stronger effect = lower value 0.975 | S. cerevisiae deletion strains, locus YLR262C, strain YPT6, stronger effect = lower value 0.972 | S. cerevisiae deletion strains, locus YLR268W, strain sec22, stronger effect = lower value 1.05 | S. cerevisiae deletion strains, locus YLR330W, strain CHS5, stronger effect = lower value 0.982 | S. cerevisiae deletion strains, locus YLR342W, strain FKS1 (second series), stronger effect = lower value 0.998 | S. cerevisiae deletion strains, locus YLR371W, strain rom2, stronger effect = lower value 0.979 | S. cerevisiae deletion strains, locus YLR418C, strain cdc73, stronger effect = lower value 1 | S. cerevisiae deletion strains, locus YML016C, strain PPZ1, stronger effect = lower value 0.987 | S. cerevisiae deletion strains, locus YML032C, strain rad52, stronger effect = lower value 1.01 | S. cerevisiae deletion strains, locus YML124C, strain tub3, stronger effect = lower value 0.989 | S. cerevisiae deletion strains, locus YMR078C, strain ctf18, stronger effect = lower value 0.993 | S. cerevisiae deletion strains, locus YMR223W, strain ubp8, stronger effect = lower value 0.977 | S. cerevisiae deletion strains, locus YMR263W, strain SAP30, stronger effect = lower value 0.987 | S. cerevisiae deletion strains, locus YMR307W, strain GAS1, stronger effect = lower value 0.981 | S. cerevisiae deletion strains, locus YNL067W, strain RPL9B, stronger effect = lower value 1.01 | S. cerevisiae deletion strains, locus YNL128W, strain TEP1, stronger effect = lower value 0.969 | S. cerevisiae deletion strains, locus YNL153C, strain GIM3, stronger effect = lower value 0.994 | S. cerevisiae deletion strains, locus YNL183C, strain NPR1, stronger effect = lower value 0.903 | S. cerevisiae deletion strains, locus YNL233W, strain BNI4, stronger effect = lower value 0.999 | S. cerevisiae deletion strains, locus YNL250W, strain rad50, stronger effect = lower value 0.969 | S. cerevisiae deletion strains, locus YNL271C, strain bni1, stronger effect = lower value 1 | S. cerevisiae deletion strains, locus YNL298W, strain CLA4, stronger effect = lower value 0.992 | S. cerevisiae deletion strains, locus YNL307C, strain MCK1, stronger effect = lower value 0.993 | S. cerevisiae deletion strains, locus YNL322C, strain KRE1, stronger effect = lower value 0.989 | S. cerevisiae deletion strains, locus YNR052C, strain pop2, stronger effect = lower value 1.01 | S. cerevisiae deletion strains, locus YOL006C, strain TOP1, stronger effect = lower value 1.01 | S. cerevisiae deletion strains, locus YOL012C, strain htz1 0.939 | S. cerevisiae deletion strains, locus YOL147C, strain pex11, stronger effect = lower value 0.998 | S. cerevisiae deletion strains, locus YOR061W, strain CKA2, stronger effect = lower value 0.968 | S. cerevisiae deletion strains, locus YOR069W, strain VPS5, stronger effect = lower value 0.988 | S. cerevisiae deletion strains, locus YOR136W, strain idh2, stronger effect = lower value 0.986 | S. cerevisiae deletion strains, locus YOR144C, strain elg1, stronger effect = lower value 0.998 | S. cerevisiae deletion strains, locus YOR184W, strain ser1, stronger effect = lower value 0.981 | S. cerevisiae deletion strains, locus YOR231W, strain MKK1, stronger effect = lower value 0.957 | S. cerevisiae deletion strains, locus YOR316C, strain cot1, stronger effect = lower value 0.985 | S. cerevisiae deletion strains, locus YPL055C, strain LGE1, stronger effect = lower value 0.979 | S. cerevisiae deletion strains, locus YPL241C, strain CIN2, stronger effect = lower value 0.992 | S. cerevisiae deletion strains, locus YPL256C, strain CLN2, stronger effect = lower value 0.948 | S. cerevisiae deletion strains, locus YPR119W, strain clb2, stronger effect = lower value 0.989 | S. cerevisiae deletion strains, locus YPR141C, strain kar3, stronger effect = lower value 0.983 | S. cerevisiae deletion strains, locus YPR163C, strain tif3, stronger effect = lower value 1 | S. cerevisiae deletion strains, locus YPR167C, strain met16, stronger effect = lower value 0.992 | S. cerevisiae deletion strains, strain wtn01, stronger effect = lower value 0.996 | S. cerevisiae strains, strain wild type, stronger effect = lower value 0.978
